# SMN2 splice enh = SMN2 splice variant enhancement. HEK293 SMN2-luciferase splicing reporter, luminescence, 30-36 h. Potency, µM (doses to about 46.1 µM), most hits filed as activators. hit rate 2.8% among 210,000. AID 1458; further: nearly all actives have a fitted effect of over 55% in size
#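 HEK293 cells carry an SMN2 […]–luciferase reporter in which exon 7 inclusion puts luciferase in frame. Cells were plated 10-12 h before compound addition, then incubated 30-36 h at 37C. ONE-Glo luminescence was read; sodium butyrate at 4.5 mM final served as control.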
# Rab9 prom act = Rab9 promoter activation. Huh7 Rab9 promoter-luciferase reporter, luminescence, 24 h. Potency, µM (doses to about 9.22 µM), usual class: activators. hit rate 2.8% among 320,000. AID 485297; further: nearly all actives have a fitted effect of over 60% in size
#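 Promoter activation is measured as luciferase luminescence in Huh7 cells stably transfected with a Rab9 promoter–luciferase construct, following 24 h compound exposure at 37 °C and 10 min reagent incubation at ambient temperature.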
# NPC1 promoter act = NPC1 promoter activation | Huh7 NPC1 promoter luciferase reporter, 24 h | Potency, µM (titrated, usually from 9.22 µM), usual class: activators | hit rate 2.4% among 320,000 | AID 485313; further: nearly all actives have a fitted effect of over 60% in size
#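 Compounds in DMSO were transferred onto Huh7 NPC1-luciferase reporter cells pre-incubated 2 h; after 24 h at 37 °C, Amplite reagent was dispensed and luminescence recorded 10 min later.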
# ELG1 repair inh = ELG1-dependent DNA repair inhibition. Potency, µM (doses to about 46.1 µM), usual class: inhibitors. HEK293T ELG1-luciferase reporter, luminescence, 16 h; DNA damage induced by 5-fluorouridine. hit rate 2.3% among 330,000; further: nearly all actives have a fitted effect of over 55% in size
#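 Reporter activity after DNA damage by 5-fluorouridine is monitored. Compound-treated cells incubate 16 hr at 37 °C, then ONE-Glo is added for 30 min before luminescence reading.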
# FLuc modulator = firefly luciferase modulation, counter-screen for miR-21 project | hit rate 6.9% among 360,000 | purified FLuc, Km substrates, luminescence inhibition | P08659 | Potency, µM (titrated, usually from 57.5 µM), actives largely listed as inhibitors; further: nearly all actives have a fitted effect of over 55% in size
#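 Biochemical qHTS of compounds, final roughly 60 µM downward over six points, against 10 nM purified firefly luciferase using Km concentrations of substrates (10 uM D-luciferin, 10 uM ATP) in Tris acetate pH 7.5 buffer; luminescence output.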
# ELG1 genotox = inducers of genotoxicity in HEK293T ELG1-luciferase cells; hit rate 1.3% among 330,000; Potency, µM (top dose mostly 46 µM), hits mostly activators; HEK293T ELG1-luciferase reporter, luminescence, 16 h; further: nearly all actives have a fitted effect of over 60% in size
#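 HEK293T cells expressing luciferase-tagged ELG1 were exposed to compound or DMSO vehicle for 16 hr at 37 °C and 5% CO2. Luciferase activity was then measured with ONE-Glo after 30 min at room temperature.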
# ELG1 FLuc counter = luciferase inhibition in cell-free luciferin readout for ELG1 hits | shares compounds with ELG1 repair inh | cell-free firefly luciferase luminescence counter-screen, ViewLux | Potency, µM (highest dose often 46.1 µM), usual class: inhibitors | hit rate 3% among 350
# ELG1-Luc inh = inhibits ELG1-dependent DNA repair in HEK293T cells, confirmed. Potency, µM (highest dose often 46.1 µM), most hits filed as inhibitors. HEK293T ELG1-luciferase levels, luminescence; cells co-treated with 5-fluorouridine. hit rate 68% among 670. shares compounds with ELG1 repair inh; further: nearly all actives have a fitted effect of over 55% in size
# Target sequence (Q96QE3 whole entry, looked up): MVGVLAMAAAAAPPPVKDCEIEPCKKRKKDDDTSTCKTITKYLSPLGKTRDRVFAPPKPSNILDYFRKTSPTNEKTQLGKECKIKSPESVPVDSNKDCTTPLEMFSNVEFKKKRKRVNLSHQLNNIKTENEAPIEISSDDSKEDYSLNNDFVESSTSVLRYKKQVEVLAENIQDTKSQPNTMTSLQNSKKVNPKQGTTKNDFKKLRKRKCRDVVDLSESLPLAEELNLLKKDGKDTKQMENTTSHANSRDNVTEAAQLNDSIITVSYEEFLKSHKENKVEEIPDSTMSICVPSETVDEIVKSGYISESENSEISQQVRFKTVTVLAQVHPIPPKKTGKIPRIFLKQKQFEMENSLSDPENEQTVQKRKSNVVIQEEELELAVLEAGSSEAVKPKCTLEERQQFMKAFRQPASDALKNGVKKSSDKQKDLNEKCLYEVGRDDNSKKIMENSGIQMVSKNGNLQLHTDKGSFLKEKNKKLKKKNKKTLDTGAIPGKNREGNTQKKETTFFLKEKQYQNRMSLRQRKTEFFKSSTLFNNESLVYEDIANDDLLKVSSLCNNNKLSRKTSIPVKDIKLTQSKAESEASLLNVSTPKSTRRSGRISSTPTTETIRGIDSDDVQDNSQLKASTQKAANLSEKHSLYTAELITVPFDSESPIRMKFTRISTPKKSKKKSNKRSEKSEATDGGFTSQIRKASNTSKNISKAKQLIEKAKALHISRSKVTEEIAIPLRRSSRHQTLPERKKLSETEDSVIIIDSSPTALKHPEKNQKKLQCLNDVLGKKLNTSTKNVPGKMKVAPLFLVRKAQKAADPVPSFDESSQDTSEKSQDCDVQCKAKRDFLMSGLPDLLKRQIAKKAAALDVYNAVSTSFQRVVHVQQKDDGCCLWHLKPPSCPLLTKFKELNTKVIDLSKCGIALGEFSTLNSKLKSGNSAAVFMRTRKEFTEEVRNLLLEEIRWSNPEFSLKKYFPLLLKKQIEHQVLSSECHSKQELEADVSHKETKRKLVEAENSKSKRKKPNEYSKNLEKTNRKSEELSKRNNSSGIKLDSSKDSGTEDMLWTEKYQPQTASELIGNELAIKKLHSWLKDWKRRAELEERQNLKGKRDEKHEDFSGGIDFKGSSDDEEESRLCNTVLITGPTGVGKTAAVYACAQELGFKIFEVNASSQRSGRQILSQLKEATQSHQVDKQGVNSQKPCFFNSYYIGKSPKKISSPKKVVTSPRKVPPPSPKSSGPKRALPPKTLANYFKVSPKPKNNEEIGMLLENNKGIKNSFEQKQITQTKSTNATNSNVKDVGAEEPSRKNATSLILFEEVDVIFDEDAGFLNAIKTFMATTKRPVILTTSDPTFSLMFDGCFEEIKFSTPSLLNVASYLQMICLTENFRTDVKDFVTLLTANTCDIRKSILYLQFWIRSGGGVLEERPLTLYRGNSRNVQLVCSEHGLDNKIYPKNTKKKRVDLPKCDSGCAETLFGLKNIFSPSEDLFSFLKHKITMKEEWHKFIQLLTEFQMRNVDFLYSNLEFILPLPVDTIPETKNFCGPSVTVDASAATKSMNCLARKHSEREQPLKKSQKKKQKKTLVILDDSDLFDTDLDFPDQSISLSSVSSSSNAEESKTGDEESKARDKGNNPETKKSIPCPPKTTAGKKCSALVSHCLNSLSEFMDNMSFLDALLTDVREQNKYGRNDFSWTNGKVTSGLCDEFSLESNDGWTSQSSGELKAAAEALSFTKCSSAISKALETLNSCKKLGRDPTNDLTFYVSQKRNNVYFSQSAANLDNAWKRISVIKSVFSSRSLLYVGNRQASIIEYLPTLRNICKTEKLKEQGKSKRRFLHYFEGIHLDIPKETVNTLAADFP
# ELG1-Luc MMS = confirmation of human ELG1 repair inhibitors, MMS stimulated | HEK293T luciferase-tagged ELG1 level, MMS stimulated | hit rate 53% among 670 | Potency, µM (series often up to 46.1 µM), actives largely listed as inhibitors | shares compounds with ELG1 repair inh; further: nearly all actives have a fitted effect of over 60% in size
# ELG1 5-FU = confirmation of ELG1 repair inhibitors: viability with 5FU | shares compounds with ELG1 repair inh | cell viability with 5-FU, ELG1-dependent repair | Potency, µM (top dose mostly 46.1 µM), usual class: cytotoxic | 670 tested, under 10 active | AID 624250;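 further: ELG1-luc HEK293T cells cotreated with 5-fluorouridine at 10 µM final; viability measured 16 h after compound addition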
# ELG1 MMS cell = confirmation of ELG1 repair inhibitors: viability with MMS; shares compounds with ELG1 repair inh; Cell viability with MMS, ELG1-dependent DNA repair; Potency, µM (top dose mostly 46.1 µM), most hits filed as cytotoxic; hit rate 33% among 670; AID 624251;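 further: ELG1-luc HEK293T cells co-treated with 10 µM MMS; viability read 16 h after compound addition; nearly all actives have a fitted effect of over 60% in size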
# ELG1 unstim viab = affects unstimulated cell viability, ELG1 hit counter-screen; shares compounds with ELG1 repair inh; cell viability counter-screen, unstimulated, luminescence; Potency, µM (highest dose often 45.9 µM), hits mostly cytotoxic; hit rate 8% among 900;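 further: compound exposure lasted 16 hours before reading; nearly all actives have a fitted effect of over 55% in size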
# FLuc enzyme = firefly luciferase inhibition counter-screen; Potency, µM (top dose mostly 57.5 µM), usual class: inhibitors; shares compounds with ELG1 repair inh; hit rate 10% among 350; AID 624253; purified firefly luciferase, luminescence counter-screen
# Hits are given with their value; – = inactive; ? = inconclusive; · = no result given; [ ] = remark or other dose. Most compounds without a hit are left out; they make up all but 9.2% or so of the library. The call rests on the fitted dose curve; in most records, active means well fitted curve in the direction sought with a large enough effect; inconclusive means small, poorly fitted or top-dose-only effect, or another doubt; inactive means no such curve, though single readings can be large; an effect the other way counts as inactive or inconclusive.
SMILES,SMN2 splice enh,Rab9 prom act,NPC1 promoter act,ELG1 repair inh,FLuc modulator,ELG1 genotox,others
O=C(C1CCN(c2nc3ccc(Br)cc3s2)CC1)N1CCC2(CC1)OCCO2,–,–,–,?,13µM,?,
Cn1cccc1C(=O)OCC(=O)NCc1cccs1,·,·,·,?,·,–,
NC(=S)c1cn(C2OC(CO)C(O)C2O)c2ncnc(N)c12 (stereo unspecified),·,–,–,0.411µM,–,–,ELG1 FLuc counter=?;ELG1-Luc inh=0.158µM;ELG1-Luc MMS=0.315µM;ELG1 5-FU=–;ELG1 MMS cell=1.99µM;ELG1 unstim viab=?;FLuc enzyme=–
CC1CCN(C(=O)c2ncn(C)c2C(=O)N2CCC(C)CC2)CC1,·,·,·,?,·,–,
Cc1ccc(-c2nc(N3CCOCC3)s[n+]2-c2ccccc2)cc1,–,–,–,?,9.5µM,?,
CN1C(=O)C(=Cc2ccccc2OCc2ccccc2Cl)C(=O)N(C)C1=O,–,–,–,–,?,–,
COc1ccc(CC(=O)NC(=S)NNC(=O)COc2c(C)cccc2C)cc1,–,–,–,–,–,–,
Cc1ccc(CSc2ncccc2C(=O)O)cc1,?,–,–,?,16.9µM,?,
CCCOC1CCCN(C(=O)CCc2nnc(Cc3cccc(C)c3)o2)C1 (stereo unspecified),·,2.82µM,?,?,21.3µM,?,
O=c1c2ccccc2nc(/C=C/c2ccc(O)cc2)n1-c1cccc(O)c1,–,–,–,?,–,–,
C[C@@H]1CC[C@@H]2N(C1)C[C@H]1[C@@](O)([C@H](O)C[C@]3(O)[C@H]4CC[C@H]5[C@]6(O)O[C@]4(C[C@]13O)[C@@]5(C)CC[C@@H]6O)[C@@]2(C)O,–[9.22 µM],·,·,·,·,·,
CC(=O)[O][Hg][c]1ccccc1,–,·,·,·,·,·,
CCCCCC1C(=O)O[C@H](C)[C@@H](NC(=O)c2cccc(NC=O)c2O)C(=O)OC(C)C1OC(=O)CC(C)C (stereo partly specified),–,·,·,·,·,·,ELG1 FLuc counter=–;ELG1-Luc inh=–;ELG1-Luc MMS=0.0141µM;ELG1 5-FU=–;ELG1 MMS cell=0.0141µM;ELG1 unstim viab=?;FLuc enzyme=–
COC(=O)C1=C(c2ccc(F)cc2OCc2ccccc2)C[C@@H]2CC[C@H]1N2C(=O)NCc1ccc(N(C)C)cc1,·,–,–,?,–,–,
NC(Cc1nc2ccccc2[nH]1)c1ccc(Cl)cc1 (stereo unspecified),·,?,–,?,10.7µM,13µM,
COc1ccc(-n2c(/C=C/c3ccc4c(c3)OCO4)nc3ccccc3c2=O)cc1,–,–,–,23µM,–,–,
Cc1cc(C)n(-c2ccc(NN=C(C#N)C#N)cc2)n1,·,–,–,–,15µM,–,
COC(=O)c1ccc(CC(C(=O)c2ccccc2)N(C)C)cc1 (stereo unspecified),·,?,?,?,15µM,?,
NCCc1c[nH]c2ccc(OC(=O)C(=O)O)cc12,–[9.22 µM],·,·,·,·,·,
O=C(CCc1nnc(CCCCc2ccccc2)o1)N1CCCC(O)C1 (stereo unspecified),·,–,–,?,–,–,
N#CCCn1cc(C=C2C(=O)NC(=O)NC2=O)c(-c2ccccc2)n1,–,–,–,–,?,–,
Cc1ccccc1-c1nc(CS(=O)CC(=O)N2CCN(c3cc(Cl)ccc3C)CC2)c(C)o1 (stereo unspecified),–,·,·,·,–,·,
COc1ccc(CN2CCN(C(=O)Cn3c(=O)oc4cc(Cl)ccc43)CC2)c(OC)c1OC,·,–,–,?,–,–,
COc1ccc(-n2c(/C=C/c3ccc(O)c(OC)c3)nc3ccccc3c2=O)cc1,·,–,–,?,?,–,
C#CCN1C(=O)S/C(=C\c2ccc(N3CCOCC3)cc2C)C1=O,–,2.8µM,?,?,2.4µM,?,
SMILES,SMN2 splice enh,Rab9 prom act,NPC1 promoter act,ELG1 repair inh,FLuc modulator,ELG1 genotox,others
CCOP(=O)(OCC)c1nc(-c2ccc(Cl)cc2)oc1NCc1ccccc1,–,–,–,23µM,–,–,
O=C(N/N=C/c1c(O)n(Cc2ccco2)c(=O)[nH]c1=O)c1ccccc1,·,–,–,?,?,–,
Nc1nc(N)c(Cn2ccnc2)c(=O)[nH]1,–[9.22 µM],·,·,·,·,·,
CNC(=O)[C@@H]1C[C@H]1[C@@H](NP(=O)(c1ccccc1)c1ccccc1)c1ccccc1,13µM,·,·,·,·,·,
COC(=O)C1=C(c2ccccc2OCc2ccccc2)C[C@@H]2CC[C@H]1N2C(=O)NCc1ccc(N(C)C)cc1,·,–,–,16µM,–,–,
C[C@@H]1C(=O)O[C@@H]2C[C@]34[C@H]5C[C@@H](C(C)(C)C)[C@@]36[C@@H](OC(=O)[C@@H]6O)O[C@@]4(C(=O)O5)[C@@]12O,–,·,·,·,·,·,
Cc1ccc(S(=O)(=O)NCC2CCC(C(=O)N3CCC4(CC3)OCCO4)CC2)cc1 (stereo unspecified),–,–,–,–,–,–,
NC1=NC([S][Hg][c]2ccc(N)cc2)c2ncn([C@@H]3O[C@H](CO)[C@@H](O)[C@@H]3O)c2N1 (stereo partly specified),–[9.22 µM],·,·,·,·,·,
COc1ccc(-c2cc(=Nc3ccccc3)c3cc(C)ccc3o2)cc1,?,–,–,?,27µM,?,
COc1ccc(CCN2CCCC(CN(C)C(=O)c3cc(C)oc3C)C2)cc1 (stereo unspecified),·,2.24µM,2.51µM,?,13.5µM,18.3µM,
COc1cc(O)cc2c1C(=O)OC(C)CCCC(=O)CCC/C=C\2 (stereo unspecified),·,–,–,–,–,–,

# From PubChem BioAssay
